In all, about 39,000 sequences were measured (“fluorescence intensity (a.u.)”: median about 4,300, highest 2% from about 39,000 on). The entries come from a sample that favours the highest values as a whole.

The assay concerns the target T1, OsSMF1 (Oryza sativa, UniProt Q6ZLB0 1-436).
T1 sequence: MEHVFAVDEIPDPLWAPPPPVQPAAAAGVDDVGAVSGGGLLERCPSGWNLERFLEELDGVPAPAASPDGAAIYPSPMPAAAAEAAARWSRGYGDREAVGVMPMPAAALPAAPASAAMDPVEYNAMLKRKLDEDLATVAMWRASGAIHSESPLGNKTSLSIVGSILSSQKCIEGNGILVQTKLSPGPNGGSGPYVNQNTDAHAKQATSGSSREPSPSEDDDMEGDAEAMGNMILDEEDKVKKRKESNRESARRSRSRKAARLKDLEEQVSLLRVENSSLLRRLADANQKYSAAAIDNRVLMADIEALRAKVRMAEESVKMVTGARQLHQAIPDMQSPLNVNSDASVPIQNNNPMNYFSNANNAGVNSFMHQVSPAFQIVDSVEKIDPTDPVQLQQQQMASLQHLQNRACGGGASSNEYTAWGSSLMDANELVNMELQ
The experiment in a line: protein-binding microarray (RPBM); PBS, 2% BSA, 51.3 ng/ul salmon testes DNA, 50 uM zinc acetate, 200 nM TF, 25 C, 1 h; high values mean tight binding. Particulars: protein: recombinant; tags: N-terminal polyhistidine and DsRed monomer fusion (pET32a); chain copies: 2; label: CyDye5-dUTP incorporated in the synthesized complementary strand; 3' TTTTT single-stranded linker to array surface; dsDNA, one strand shown. In short, it runs like this: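 Polyhistidine-tagged DsRed fusions of transcription factors, joined at the N-terminus, were expressed in E. coli BL21-CodonPlus and isolated on Ni–NTA. They were incubated at 200 nM for 1 h at 25 °C on a custom Agilent array, double-stranded and BSA-blocked, in PBS with 2% BSA, salmon testes DNA and 50 µM zinc acetate. The binding signal is per-feature fluorescence intensity (arbitrary units) read on an Axon 4000B scanner after washing.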
Regarding “GCGGAAAGGGAAAGGCCCGACGAATGGGAGGAATCATATACGGAGTCACCTAGTGCAG”, the binding signal is 40300 fluorescence intensity (a.u.).

On to “TTTCTAATTCGTCATTCACCTCTCTCCTCCATCTCTACCCCGGAGTCACCTAGTGCAG”, for which the binding signal was 3520 fluorescence intensity (a.u.).

“GTTTGAATAGGTCTTTCGTCCCACGTGGCATTGACGTGGCCGGAGTCACCTAGTGCAG”: the binding signal was 45700 fluorescence intensity (a.u.).

Turning to “CGCCCGAGAGCGAACGGCCGTCTGCCACGTCACTTTCGCCCGGAGTCACCTAGTGCAG”, the binding signal was 29100 fluorescence intensity (a.u.).

As for “TTAGCCATTGCTACTTGCTTGCAGCGCGCGTGTCGGCTAGCGGAGTCACCTAGTGCAG”, the binding signal was 25300 fluorescence intensity (a.u.).

With “GTCAAAACCGCCACGTAGACGCCACGTCATCGAAACCGCCCGGAGTCACCTAGTGCAG”, the binding signal is 40400 fluorescence intensity (a.u.).

On to “GCCACACCTCCCATTCCTTAGCCAAACACTCGCACTACTCCGGAGTCACCTAGTGCAG”, for which the binding signal was 3200 fluorescence intensity (a.u.).

Regarding “AATGACAGGACAACGAGGACACCGTGGATATTAAAGACCCCGGAGTCACCTAGTGCAG”, the binding signal was 4140 fluorescence intensity (a.u.).

As for “GGATTAATTAGTCTCAAAAGATTCGTCTCGCGGTTTCCAGCGGAGTCACCTAGTGCAG”, the binding signal is 29400 fluorescence intensity (a.u.).

Turning to “GGGGAGGAGGACGAGTAACAGACGTGGTGGCCGCCGAGGCCGGAGTCACCTAGTGCAG”, the binding signal was 3490 fluorescence intensity (a.u.).

As for “TTCTTCGAGGACCACATGCGTGAGTGGATGACGGAGTTCCCGGAGTCACCTAGTGCAG”, the binding signal was 3950 fluorescence intensity (a.u.).

Regarding “ACATAATTGTATTATGCAGAACCAAAGCAGGCCACGTGAGCGGAGTCACCTAGTGCAG”, the binding signal is 5470 fluorescence intensity (a.u.).

With “AATTATCATAAAACAACATATTTAAACCATGGTAACATAACGGAGTCACCTAGTGCAG”, the binding signal is 6200 fluorescence intensity (a.u.).

Turning to “TACTTATCCAGATTCAAAAGATAAAATTTATTATATTATACGGAGTCACCTAGTGCAG”, the binding signal was 12600 fluorescence intensity (a.u.).

For the sequence “GTTTTCGCTTGTACTTCACAGGCTGATCACGGTCAGTACTCGGAGTCACCTAGTGCAG”, the binding signal was 48700 fluorescence intensity (a.u.).

“CACGAGTGCCTCTCCGTCATGCTCCACGACAGCTGCAGCCCGGAGTCACCTAGTGCAG”: the binding signal was 4760 fluorescence intensity (a.u.).

In the case of “CTCTCCTACAATAGGATGGACTATGTGACGTAGCACAATGCGGAGTCACCTAGTGCAG”, the binding signal is 7860 fluorescence intensity (a.u.).

“TCACTTCTCTCCTCCACATGTGCATACAACTGACTTATAACGGAGTCACCTAGTGCAG”: the binding signal was 4660 fluorescence intensity (a.u.).

For “TACGAATTATGTAATTTGTTTTGTTATTAGTGTACATCTACGGAGTCACCTAGTGCAG”, the binding signal was 4070 fluorescence intensity (a.u.).

As to “TATCAAAATCCACTGCAACATTTAATACATACATAGTGAACGGAGTCACCTAGTGCAG”, the binding signal is 21300 fluorescence intensity (a.u.).

Consider “TTATGAGTTTAGAGGGATGATTAGGATACATGGGAATTTTCGGAGTCACCTAGTGCAG”, for which the binding signal is 22200 fluorescence intensity (a.u.).

Regarding “ACAGGGGCAGGGGTCATGTGGTGGAGGTAATCAATTAATCCGGAGTCACCTAGTGCAG”, the binding signal is 3660 fluorescence intensity (a.u.).

For “CAATATGACATTGTATATGTGAATTGAGTGTAACTTGGTTCGGAGTCACCTAGTGCAG”, the binding signal is 3290 fluorescence intensity (a.u.).

In the case of “TTAAAACGCATCAAGATTATAAGAGCCAAGAGAAATTGCACGGAGTCACCTAGTGCAG”, the binding signal was 3520 fluorescence intensity (a.u.).

On to “TGTGAATTGCATCAACCGAAAAGTAGATATTGGAGTATTTCGGAGTCACCTAGTGCAG”, for which the binding signal is 65500 fluorescence intensity (a.u.).

As to “GTGCGCGCGGTGCTTAGGCAGACGCGGCCCAGATCGGCGCCGGAGTCACCTAGTGCAG”, the binding signal is 40500 fluorescence intensity (a.u.).

With “CCCGAGAGCGAACGGCCGTCTGCCACGTCATTTTCGCCGCCGGAGTCACCTAGTGCAG”, the binding signal is 29700 fluorescence intensity (a.u.).

Turning to “CTCCACCACGAGTCACGAGTCACGACCACCTCTCCGGTCTCGGAGTCACCTAGTGCAG”, the binding signal is 4170 fluorescence intensity (a.u.).

“GGCTCAAAAGATTCATCTCGCGATTTCCATACAAACTGTACGGAGTCACCTAGTGCAG”: the binding signal is 46300 fluorescence intensity (a.u.).

Regarding “TTCCTCCATCTTGACGTGGGACCCACCTGGAGATTCATCTCGGAGTCACCTAGTGCAG”, the binding signal was 4710 fluorescence intensity (a.u.).

For the sequence “ATCGATCGATCAATTGGCCAAGGCGGCAAACGGCGGCGGCCGGAGTCACCTAGTGCAG”, the binding signal was 4060 fluorescence intensity (a.u.).

With “TCCAATCCTGCGTGGAGTAATTTATTTCAAGCGCAACAGGCGGAGTCACCTAGTGCAG”, the binding signal was 3630 fluorescence intensity (a.u.).

Consider “GATGGTAGGTATGCATATGACGCATATCCTACCTGACGGACGGAGTCACCTAGTGCAG”, for which the binding signal is 3450 fluorescence intensity (a.u.).

Consider “GACAAAGTCACACTGTCACACGTATTACCGGTTACAAACTCGGAGTCACCTAGTGCAG”, for which the binding signal was 3940 fluorescence intensity (a.u.).

As for “CCGTACTCATAAAGGAAGTCGTTTTGGACAGCATCACGGTCGGAGTCACCTAGTGCAG”, the binding signal is 4170 fluorescence intensity (a.u.).

For “GAGTTACCACGAGATGACACGTAGGATAAAGAGCTTTGAACGGAGTCACCTAGTGCAG”, the binding signal was 8600 fluorescence intensity (a.u.).

As for “TGGAAAGAATACAGTATGATATGGTCTTATTTTGTCTGCCCGGAGTCACCTAGTGCAG”, the binding signal was 41200 fluorescence intensity (a.u.).

For “TAGTAGATCTAGTATTTTATCTTTAGTCCATCTACCGAGCCGGAGTCACCTAGTGCAG”, the binding signal is 28500 fluorescence intensity (a.u.).

In the case of “GCCGTTAGTGCCACGTGGCGCCTTCCCATTCGACCGCCGCCGGAGTCACCTAGTGCAG”, the binding signal is 37400 fluorescence intensity (a.u.).

For the sequence “TCCATACATTATTGACGTAATCATAAATATACATCCATGTCGGAGTCACCTAGTGCAG”, the binding signal was 3360 fluorescence intensity (a.u.).

As to “AAATAAATAGGGAATTTAACCTTGCCACGTCACCGATCCGCGGAGTCACCTAGTGCAG”, the binding signal is 48100 fluorescence intensity (a.u.).

For “GGCGGTTTTGGATGACGTGGTGCCTACGTGGCTAATTTGACGGAGTCACCTAGTGCAG”, the binding signal is 35600 fluorescence intensity (a.u.).

(Values after paper PMC7819943, “Rice protein-binding microarrays: a tool to detect cis-acting elements near promoter regions in rice”.)
